SMILES strings stand for the structures. For some of these results: Results with a measured potency or affinity are listed apart.

Percent Effect data for 11 molecules are collected here from ChEMBL document CHEMBL3988442, “University of Dundee, Small-Polar-MMV Screening Library” (2021).

Common to all, as to set-up: scale not given: direction of the effect not stated beside the values
The target in assay [1] is Protein translocase subunit SecA (Escherichia coli (strain K12)) (UniProt P10408). The assay is described as follows: Assay to Identify E. coli SecA ATPase Inhibitors. It is filed as functional. The conditions noted are these: 30 µM.
In assay [2] the target is T1, Ubiquitin-activating enzyme e1, putative (Leishmania donovani (strain BPK282A1)) (UniProt E9BSI1).
T1 sequence (whole entry): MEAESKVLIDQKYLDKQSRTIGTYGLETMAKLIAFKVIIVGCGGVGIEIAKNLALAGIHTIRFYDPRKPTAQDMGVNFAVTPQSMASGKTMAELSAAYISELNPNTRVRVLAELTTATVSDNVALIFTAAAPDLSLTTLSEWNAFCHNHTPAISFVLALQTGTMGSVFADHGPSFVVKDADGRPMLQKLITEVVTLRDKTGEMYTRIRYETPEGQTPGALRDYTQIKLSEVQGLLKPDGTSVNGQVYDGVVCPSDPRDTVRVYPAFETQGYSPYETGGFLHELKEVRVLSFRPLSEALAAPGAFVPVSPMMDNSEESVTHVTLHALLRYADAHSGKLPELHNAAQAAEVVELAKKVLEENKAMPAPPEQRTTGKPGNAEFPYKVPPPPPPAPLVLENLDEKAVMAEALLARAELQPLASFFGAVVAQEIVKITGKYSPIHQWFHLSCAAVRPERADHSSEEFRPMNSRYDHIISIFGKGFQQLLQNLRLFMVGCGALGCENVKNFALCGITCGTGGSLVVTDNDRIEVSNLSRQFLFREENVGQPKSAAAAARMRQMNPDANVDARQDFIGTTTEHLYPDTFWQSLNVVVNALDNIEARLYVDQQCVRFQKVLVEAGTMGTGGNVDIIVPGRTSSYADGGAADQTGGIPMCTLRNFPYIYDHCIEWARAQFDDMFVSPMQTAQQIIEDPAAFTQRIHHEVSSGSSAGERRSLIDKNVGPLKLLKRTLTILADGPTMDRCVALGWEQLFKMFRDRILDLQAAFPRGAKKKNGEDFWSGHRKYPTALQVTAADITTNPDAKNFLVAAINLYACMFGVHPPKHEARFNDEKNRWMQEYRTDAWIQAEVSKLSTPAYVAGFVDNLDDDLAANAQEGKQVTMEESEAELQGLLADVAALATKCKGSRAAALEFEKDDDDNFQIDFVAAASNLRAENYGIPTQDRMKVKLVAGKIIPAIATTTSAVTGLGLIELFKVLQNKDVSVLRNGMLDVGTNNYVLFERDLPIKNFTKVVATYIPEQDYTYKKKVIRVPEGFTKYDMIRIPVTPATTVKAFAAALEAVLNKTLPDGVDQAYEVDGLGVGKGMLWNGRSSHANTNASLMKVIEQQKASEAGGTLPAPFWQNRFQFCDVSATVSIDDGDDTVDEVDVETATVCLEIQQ
The assay is described as follows: Leishmania donovani Ubiquitin Activating Enzyme (LdE1). Type of assay: functional. The conditions noted are these: 30 µM.

Assay [3] deals with AMP-activated protein kinase, AMPK (Homo sapiens) (UniProt P54646+O43741+P54619+Q9UGJ0+Q9Y478+Q13131+Q9UGI9). Briefly: AMP-dependent Kinase enzyme assay. An in vitro enzyme assay that detects ADP turnover that is directly proportional to AMPK activity. This uses naive AMPK that is activated during the assay with MK-8722. It is filed as functional. The conditions noted are these: 30 µM.

For assay [4], the target named is Sialic acid-binding Ig-like lectin 9 (Homo sapiens) (UniProt Q9Y336). The assay is described as follows: Hs-Siglec9 ALPHAscreen SOP 20170721. The conditions noted are these: 10 µM.
The test system of a further assay is Trypanosoma cruzi. Briefly: Trypanosoma cruzi phosphomannomutase and mannose-1-phosphate guanylyltransferase assay. The conditions noted are these: 10 µM. Type of assay: functional.
In assay [5] the target is T2, Arginase-2, mitochondrial (Homo sapiens) (UniProt P78540).
T2 sequence (whole entry): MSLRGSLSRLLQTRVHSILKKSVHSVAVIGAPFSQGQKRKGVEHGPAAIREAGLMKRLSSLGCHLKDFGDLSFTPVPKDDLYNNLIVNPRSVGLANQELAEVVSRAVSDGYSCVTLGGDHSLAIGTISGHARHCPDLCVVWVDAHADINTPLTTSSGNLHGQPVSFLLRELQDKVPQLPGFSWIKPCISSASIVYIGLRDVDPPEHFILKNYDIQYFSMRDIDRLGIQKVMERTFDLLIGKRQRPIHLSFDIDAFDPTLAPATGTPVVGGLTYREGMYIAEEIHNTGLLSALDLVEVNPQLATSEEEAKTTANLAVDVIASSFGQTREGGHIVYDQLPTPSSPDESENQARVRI
Briefly: in vitro enzyme assay to detect the production of urea directly proportional to the activity of Arginase II. Also: in the data most compounds retested in dose-response had high values. It is filed as functional. The conditions noted are these: 33.3 µM.

Assay [6] deals with T3, Proteasome subunit beta (Trypanosoma cruzi) (UniProt O96673).
T3 sequence (whole entry): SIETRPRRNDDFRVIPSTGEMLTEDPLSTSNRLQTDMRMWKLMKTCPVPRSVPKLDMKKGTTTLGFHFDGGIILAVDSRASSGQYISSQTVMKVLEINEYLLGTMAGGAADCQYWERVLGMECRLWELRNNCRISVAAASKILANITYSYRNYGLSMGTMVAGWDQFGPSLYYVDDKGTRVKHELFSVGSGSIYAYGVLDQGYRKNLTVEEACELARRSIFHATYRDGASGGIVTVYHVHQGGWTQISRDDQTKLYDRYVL
The assay is described as follows: Trypanosoma cruzi proteasome chymotrypsin-like activity (TcProtChymo) assay. Also: in the data most compounds retested in dose-response had high values. It is filed as functional. The conditions noted are these: 9.37 µM.

The species entered for another assay is Homo sapiens. The assay is described as follows: To identify inhibition of the IFN signalling (Jak-Stat) pathway via expression of an eGFP reporter gene under the control of an IFN-stimulated response element (ISRE) containing MxA promoter. Type of assay: functional. The conditions noted are these: 30 µM.
Assay [7] addresses T4, Tyrosyl-tRNA synthetase, putative (Trypanosoma cruzi (strain CL Brener)) (UniProt Q4DSP6).
T4 sequence (whole entry): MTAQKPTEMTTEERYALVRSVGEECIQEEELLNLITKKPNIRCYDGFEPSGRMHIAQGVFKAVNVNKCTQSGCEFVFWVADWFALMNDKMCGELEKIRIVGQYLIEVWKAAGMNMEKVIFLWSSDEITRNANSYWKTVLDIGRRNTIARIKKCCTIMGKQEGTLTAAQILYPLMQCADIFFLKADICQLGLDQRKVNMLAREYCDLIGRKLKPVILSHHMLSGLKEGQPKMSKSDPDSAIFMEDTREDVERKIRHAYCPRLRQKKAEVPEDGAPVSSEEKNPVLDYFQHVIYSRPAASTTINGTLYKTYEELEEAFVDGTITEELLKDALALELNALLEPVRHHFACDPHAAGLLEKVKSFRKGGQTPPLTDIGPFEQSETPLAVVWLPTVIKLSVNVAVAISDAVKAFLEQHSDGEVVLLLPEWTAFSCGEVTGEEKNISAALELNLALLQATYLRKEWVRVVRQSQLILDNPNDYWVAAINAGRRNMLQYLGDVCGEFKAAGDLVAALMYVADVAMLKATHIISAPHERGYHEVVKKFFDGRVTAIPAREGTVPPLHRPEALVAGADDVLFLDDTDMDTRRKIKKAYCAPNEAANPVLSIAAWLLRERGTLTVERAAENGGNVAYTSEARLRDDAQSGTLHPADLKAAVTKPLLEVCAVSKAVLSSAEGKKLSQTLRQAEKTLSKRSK
The assay is described as follows: Trypanosoma cruzi tyrosyl tRNA synthetase (TcYRS) _High Tyrosine SOP. Also: in the data most compounds retested in dose-response had high values. It is filed as functional. The conditions noted are these: 30 µM.

Assay [8] addresses T4, Tyrosyl-tRNA synthetase, putative (Trypanosoma cruzi (strain CL Brener)). Briefly: Trypanosoma cruzi tyrosyl tRNA synthetase (TcYRS) SOP. Type of assay: functional. The conditions noted are these: 30 µM.
Assay [9] addresses Chromo domain-containing protein 1 (Saccharomyces cerevisiae (strain ATCC 204508 / S288c) (Baker's yeast)) (UniProt P32657). Briefly: ScCHD-1 Enzyme Inhibition Assay. Also: in the data most compounds retested in dose-response had high values. Type of assay: functional. The conditions noted are these: 30 µM.

Sequence of Sialic acid-binding Ig-like lectin 9 (Homo sapiens) (Q9Y336 whole entry): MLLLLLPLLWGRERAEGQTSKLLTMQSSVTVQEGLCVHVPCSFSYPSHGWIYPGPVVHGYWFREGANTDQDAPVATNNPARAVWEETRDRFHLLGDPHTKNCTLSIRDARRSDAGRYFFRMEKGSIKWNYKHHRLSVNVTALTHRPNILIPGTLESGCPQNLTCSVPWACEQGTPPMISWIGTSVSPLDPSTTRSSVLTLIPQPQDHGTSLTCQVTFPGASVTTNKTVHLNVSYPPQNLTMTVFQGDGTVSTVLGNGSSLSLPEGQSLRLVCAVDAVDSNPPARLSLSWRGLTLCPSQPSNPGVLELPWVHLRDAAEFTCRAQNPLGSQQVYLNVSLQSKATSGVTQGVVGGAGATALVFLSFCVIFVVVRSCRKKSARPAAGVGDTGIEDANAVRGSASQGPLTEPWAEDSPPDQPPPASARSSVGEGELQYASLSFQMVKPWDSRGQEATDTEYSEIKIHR
Sequence of Protein translocase subunit SecA (Escherichia coli (strain K12)) (P10408 whole entry): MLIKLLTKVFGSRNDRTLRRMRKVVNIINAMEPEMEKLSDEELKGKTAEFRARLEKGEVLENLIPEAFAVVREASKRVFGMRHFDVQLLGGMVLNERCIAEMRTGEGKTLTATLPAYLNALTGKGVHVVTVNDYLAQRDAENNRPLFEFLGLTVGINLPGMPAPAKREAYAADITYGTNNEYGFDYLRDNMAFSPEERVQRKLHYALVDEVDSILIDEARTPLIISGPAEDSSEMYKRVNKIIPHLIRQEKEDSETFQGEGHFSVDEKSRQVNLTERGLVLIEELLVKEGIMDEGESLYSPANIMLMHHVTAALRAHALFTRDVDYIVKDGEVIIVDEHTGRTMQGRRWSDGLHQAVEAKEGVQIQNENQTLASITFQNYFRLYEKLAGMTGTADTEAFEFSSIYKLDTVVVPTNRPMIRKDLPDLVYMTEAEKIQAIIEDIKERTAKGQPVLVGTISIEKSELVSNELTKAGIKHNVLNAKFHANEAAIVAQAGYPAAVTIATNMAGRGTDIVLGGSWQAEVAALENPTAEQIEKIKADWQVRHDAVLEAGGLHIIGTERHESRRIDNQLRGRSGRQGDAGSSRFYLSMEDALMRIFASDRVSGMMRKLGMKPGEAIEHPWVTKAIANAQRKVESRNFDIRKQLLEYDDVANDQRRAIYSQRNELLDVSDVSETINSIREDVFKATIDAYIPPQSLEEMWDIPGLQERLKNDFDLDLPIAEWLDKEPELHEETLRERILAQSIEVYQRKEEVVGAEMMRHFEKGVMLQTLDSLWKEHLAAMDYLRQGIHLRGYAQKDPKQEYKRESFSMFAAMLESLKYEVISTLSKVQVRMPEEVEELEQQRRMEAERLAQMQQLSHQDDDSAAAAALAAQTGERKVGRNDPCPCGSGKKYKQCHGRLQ
Sequence of Chromo domain-containing protein 1 (Saccharomyces cerevisiae (strain ATCC 204508 / S288c) (Baker's yeast)) (P32657 whole entry, the tested form may be a part): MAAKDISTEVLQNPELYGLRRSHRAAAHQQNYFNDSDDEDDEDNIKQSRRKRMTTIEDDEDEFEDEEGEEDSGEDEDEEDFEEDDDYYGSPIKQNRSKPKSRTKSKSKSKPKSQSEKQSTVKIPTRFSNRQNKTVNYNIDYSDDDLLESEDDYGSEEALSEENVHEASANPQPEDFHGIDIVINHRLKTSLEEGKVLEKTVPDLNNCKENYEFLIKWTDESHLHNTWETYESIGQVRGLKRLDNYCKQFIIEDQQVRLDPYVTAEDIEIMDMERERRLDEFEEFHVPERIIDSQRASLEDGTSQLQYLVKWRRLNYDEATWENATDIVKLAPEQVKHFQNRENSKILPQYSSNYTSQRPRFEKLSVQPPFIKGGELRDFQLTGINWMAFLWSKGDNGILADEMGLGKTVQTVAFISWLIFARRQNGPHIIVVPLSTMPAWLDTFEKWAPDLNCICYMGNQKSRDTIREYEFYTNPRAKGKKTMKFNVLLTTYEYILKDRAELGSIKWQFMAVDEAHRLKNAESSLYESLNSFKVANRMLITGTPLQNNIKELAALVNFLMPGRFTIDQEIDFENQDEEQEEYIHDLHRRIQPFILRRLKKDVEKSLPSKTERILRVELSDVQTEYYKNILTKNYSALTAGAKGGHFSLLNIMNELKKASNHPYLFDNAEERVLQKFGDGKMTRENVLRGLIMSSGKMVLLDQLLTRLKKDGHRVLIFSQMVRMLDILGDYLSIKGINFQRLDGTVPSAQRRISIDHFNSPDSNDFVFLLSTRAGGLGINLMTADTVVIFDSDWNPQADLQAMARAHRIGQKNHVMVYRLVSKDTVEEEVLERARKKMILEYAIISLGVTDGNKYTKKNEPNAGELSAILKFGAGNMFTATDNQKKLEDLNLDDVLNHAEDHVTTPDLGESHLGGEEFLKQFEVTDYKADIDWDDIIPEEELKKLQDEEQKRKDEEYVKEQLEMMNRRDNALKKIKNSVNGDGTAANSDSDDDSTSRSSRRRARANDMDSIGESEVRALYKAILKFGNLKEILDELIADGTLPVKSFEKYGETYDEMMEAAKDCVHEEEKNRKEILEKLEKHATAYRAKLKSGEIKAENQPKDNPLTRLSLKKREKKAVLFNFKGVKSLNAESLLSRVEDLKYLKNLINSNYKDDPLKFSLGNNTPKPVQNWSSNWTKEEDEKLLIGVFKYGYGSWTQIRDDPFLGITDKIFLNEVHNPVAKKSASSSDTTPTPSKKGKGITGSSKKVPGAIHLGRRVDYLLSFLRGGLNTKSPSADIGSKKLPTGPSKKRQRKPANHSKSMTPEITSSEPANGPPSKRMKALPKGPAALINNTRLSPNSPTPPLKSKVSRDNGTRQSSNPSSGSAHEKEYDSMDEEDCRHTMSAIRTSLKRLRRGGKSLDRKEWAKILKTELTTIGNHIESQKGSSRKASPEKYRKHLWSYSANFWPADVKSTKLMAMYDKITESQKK

As for `O=C(c1cccc(Cn2ccnc2)c1)N1CCCC(n2ccnc2)C1` (stereo unspecified), the Percent Effect was -0.331% in assay [1]; 16.2% in assay [2]; -8.78% in [3]; 1.96% in [4]; 5.11% with Trypanosoma cruzi; -2.4% in assay [5]. In addition, the Percent Effect in assay [6] was 7%; in the assay listed under Homo sapiens, 29%; in [7], 5.94%; in [8], 25.6%; in [9], -6.66%.
Take `O=C(CCOCc1ccccc1)N1CCCC1c1noc(C2CC2)n1` (stereo unspecified): the Percent Effect was -0.0528% in assay [1]; 21.6% in [2]; -9.42% in assay [3]; 3.05% in [4]; 1.23% in the assay with Trypanosoma cruzi; -10.4% in assay [5]. In addition, the Percent Effect in assay [6] was 5.22%; in the assay listed under Homo sapiens, 4.41%; in assay [7] it was -23.1%; in assay [8], 25.9%; in assay [9] it was -10%.
Take `CN(Cc1cccc(F)c1)S(=O)(=O)N1CCOCC1`: the Percent Effect in assay [1] was -1.93%; in [2], 7.89%; in assay [3] it was 1.93%; in [4] it was -0.448%; in the assay with Trypanosoma cruzi, -0.876%; in [5], -1.18%. In addition, the Percent Effect is 24.4% in assay [6]; 9.7% in the assay filed under Homo sapiens; 2.13% in [7]; 13% in assay [8]; -6.29% in assay [9].
Regarding `Cc1nn(C)c(N(C)C)c1CNCc1cccc(OCCN(C)C)c1`, the Percent Effect was -0.484% in [1]; 15.8% in [2]; -1.72% in assay [3]; 5.4% in [4]; -8.08% in the assay on Trypanosoma cruzi; -4.98% in [5]. Moreover, the Percent Effect in [6] was 14.4%; in the assay filed under Homo sapiens, 23.3%; in assay [7] it was -1.47%; in assay [8], 7.32%; in [9] it was -6.3%.
Consider `CCc1nc(CN(C)C2CCN(CCn3cc(C#N)cn3)C2)no1` (stereo unspecified), for which the Percent Effect in assay [1] was 1.6%; in assay [2], 13.5%; in [3], -2.36%; in assay [4] it was -1.05%; in the assay on Trypanosoma cruzi it was -7.64%; in assay [5] it was -13.6%. Also, the Percent Effect in [6] was 17.5%; in the assay filed under Homo sapiens, 23.4%; in [7], 4.43%; in [8], 6.17%; in assay [9], -5.98%.
`COC(=O)CCN1CCCC1c1ccccc1Cl` (stereo unspecified): the Percent Effect was -3.1% in assay [1]; -2.67% in assay [2]; -1.16% in [3]; 1.78% in [4]; 2.04% with Trypanosoma cruzi; -1.56% in assay [5]. For the same molecule, the Percent Effect is 5.41% in assay [6]; 1.88% in the assay listed under Homo sapiens; 3.83% in [7]; 6.17% in assay [8]; -0.731% in assay [9].
On to `Cc1cc(=O)n2ncnc2n1CC(O)c1cc(F)ccc1F` (stereo unspecified), for which the Percent Effect in [1] was -4.1%; in assay [2] it was 18.4%; in [3] it was 1.21%; in assay [4], -4.45%; in the assay on Trypanosoma cruzi, 5.55%; in assay [5], 1.18%. In addition, the Percent Effect in assay [6] was 15.6%; in the assay filed under Homo sapiens it was 6.3%; in [7], 5.32%; in assay [8], 20.8%; in assay [9], -3.49%.
As to `COCC(=O)N1CCC(c2nc3ccc(N4CCCC4)cn3n2)CC1`, the Percent Effect in assay [1] was -3.58%; in assay [2] it was 5.48%; in assay [3], -210%; in [4], 5.8%; in the assay with Trypanosoma cruzi it was -4.96%; in assay [5] it was 1.2%. The Percent Effect in [6] is 10%; in the assay listed under Homo sapiens, -9.84%; in [7] it was 7.29%; in assay [8], 11.1%; in assay [9], -3.02%.
In the case of `CN(C)C(=O)NC1COC2(CCN(Cc3ccccc3)CC2)C1` (stereo unspecified), the Percent Effect in [1] is -6.16%; in [2], 0%; in assay [3] it was 7.68%; in [4] it was -1.66%; with Trypanosoma cruzi, -3.94%; in assay [5] it was 1.17%. Further, the Percent Effect was 6.26% in assay [6]; 21.5% in the assay filed under Homo sapiens; -3.19% in assay [7]; -6.41% in assay [8]; -1.6% in assay [9].
`Cc1cccc(CCC(=O)N2CCCC(c3cc(C(N)=O)[nH]n3)C2)c1` (stereo unspecified): the Percent Effect was -1.48% in assay [1]; -18.9% in [2]; 4.97% in assay [3]; 8.55% in assay [4]; 6.13% with Trypanosoma cruzi; -10% in assay [5]. In addition, the Percent Effect in assay [6] was 0.36%; in the assay filed under Homo sapiens it was 9.14%; in assay [7], 0.493%; in assay [8], 11.1%; in assay [9] it was -8.73%.
For `O=C(c1cccc(Cl)c1)N1CCCn2c(CN3CCCCC3)nnc2C1`, the Percent Effect in assay [1] was -9.25%; in assay [2], 8%; in [3] it was -3.61%; in assay [4], 1.72%; with Trypanosoma cruzi, -6.3%; in [5], -2.1%. Moreover, the Percent Effect in assay [6] is 0.441%; in the assay filed under Homo sapiens, 10.4%; in assay [7], 4.25%; in [8], 3.85%; in [9] it was -2.51%.
